Rab9 prom act – qHTS Assay for Rab9 Promoter Activators; Huh7 Rab9 promoter-luciferase reporter, luminescence, 24 h; Potency, µM (doses to about 9.22 µM), for inactives: at the highest dose activation, negative = inhibition, most hits filed as activators; hit rate 2.8% among 320,000; AID 485297, 2010; further: % of control where 0% means no effect; nearly all actives have a fitted effect of over 60% in size
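Stable Rab9-luc Huh7, 1500 cells/well, 2 h settle; cmpd in DMSO, 24 h, 37 °C/5% CO2; luciferase reagent 10 min RT; luminescence.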
KinaseGlo FLuc – Counterscreen for Luciferase (Kinase-Glo TM) Inhibition; Luciferin 4-monooxygenase (Photuris pensylvanica), Q27757; Kinase-Glo luciferase, ATP luminescence, 8 min; Potency, µM (titrated, usually from 38.3 µM), without a hit: top-dose activity change, negative = inhibition, hits mostly inhibitors; hit rate 0.28% among 200,000; AID 1379, 2008; further: on the % scale 0 is the no-effect control and ±100 the full control effect; nearly all actives have a fitted effect of over 60% in size
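Compound is pinned into ATP-containing buffer (10 uM ATP, imidazole pH 7.2, 7 mM MgCl2). Kinase-Glo luciferase reagent is then added. Light output is recorded following an 8-min room-temperature incubation.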
SMN2 splice up – qHTS Assay for Enhancers of SMN2 Splice Variant Expression. HEK293 SMN2-luciferase splicing reporter, luminescence, 30-36 h. Potency, µM (titrated, usually from 46.1 µM), without a hit: at the highest dose activity change, positive = activation, actives largely listed as activators. hit rate 2.8% among 210,000. AID 1458, 2008; further: % of control where 0% means no effect; nearly all actives have a fitted effect of over 55% in size
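qHTS luciferase splicing reporter: luminescence rises when SMN2 exon 7 is included in transfected HEK293 cells. Compound exposure lasted 30-36 h at 37C, with 4.5 mM final sodium butyrate as control, followed by a ONE-Glo read.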
ELG1 genotox – qHTS screen for small molecules that induce genotoxicity in human embryonic kidney (HEK293T) cells expressing luciferase-tagged ELG1; HEK293T ELG1-luciferase reporter, luminescence, 16 h; Potency, µM (titrated, usually from 46 µM), inactives show top-dose activity change, positive = activation, hits mostly activators; hit rate 1.3% among 330,000; AID 504466, 2011; further: % of control where 0% means no effect; nearly all actives have a fitted effect of over 60% in size
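Cells (2,000/well) expressing the ELG1-luciferase fusion are dosed by pin tool and kept 16 hr at 37 °C, 5% CO2. Signal comes from ONE-Glo luciferase reagent after 30 min at room temperature.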
NPC1 prom act – qHTS Assay for NPC1 Promoter Activators. AID 485313, 2010. hit rate 2.4% among 320,000. Huh7 NPC1 promoter luciferase reporter, 24 h. Potency, µM (top dose mostly 9.22 µM), without a hit: top-dose activation, hits mostly activators; further: % of control where 0% means no effect; nearly all actives have a fitted effect of over 60% in size
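Readout is luciferase luminescence, reflecting NPC1 promoter activation in stably transfected Huh7 cells after 24 h compound exposure at 37 °C in reduced-serum medium with 10% FBS.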
FLuc modulator – qHTS profiling assay for firefly luciferase inhibitor/activator using purifed enzyme and Km concentrations of substrates (counterscreen for miR-21 project); AID 588342, 2011; Luciferin 4-monooxygenase (Photinus pyralis), P08659; hit rate 6.9% among 360,000; purified FLuc, Km substrates, luminescence inhibition; Potency, µM (series often up to 57.5 µM), inactives show at the top dose activity change, negative = inhibition, actives largely listed as inhibitors;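 further: plate controls were vehicle for no effect and reference inhibitor for full effect; nearly all actives have a fitted effect of over 55% in size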
Target sequence (P08659 whole entry, looked up): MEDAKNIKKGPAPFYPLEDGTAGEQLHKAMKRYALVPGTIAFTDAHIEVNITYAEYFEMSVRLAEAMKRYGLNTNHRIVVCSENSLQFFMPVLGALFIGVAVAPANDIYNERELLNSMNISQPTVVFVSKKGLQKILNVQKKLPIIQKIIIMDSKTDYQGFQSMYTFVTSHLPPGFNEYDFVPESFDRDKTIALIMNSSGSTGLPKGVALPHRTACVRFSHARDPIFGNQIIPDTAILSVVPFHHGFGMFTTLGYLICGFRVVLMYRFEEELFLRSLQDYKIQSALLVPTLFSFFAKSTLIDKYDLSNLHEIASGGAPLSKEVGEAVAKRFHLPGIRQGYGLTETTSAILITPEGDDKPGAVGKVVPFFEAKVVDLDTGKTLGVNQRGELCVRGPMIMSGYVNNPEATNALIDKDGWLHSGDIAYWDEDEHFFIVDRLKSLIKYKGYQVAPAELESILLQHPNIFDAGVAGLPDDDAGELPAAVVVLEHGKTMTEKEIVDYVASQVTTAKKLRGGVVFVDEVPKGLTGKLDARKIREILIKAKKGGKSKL
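Biochemical qHTS of compounds, final roughly 60 µM downward over six points, against 10 nM purified firefly luciferase using Km concentrations of substrates (10 uM D-luciferin, 10 uM ATP) in Tris acetate pH 7.5 buffer; luminescence output.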
Starred values were filed as active, the others as inactive; ? = inconclusive; . = no result given; [ ] = another dose, or the depositor's remark. A selection: hits, their analogues and other compounds. The true share with any hit is near 7.5%. The call rests on the fitted dose curve; in most records, active means well fitted curve in the direction sought with a large enough effect; inconclusive means small, poorly fitted or top-dose-only effect, or another doubt; inactive means no such curve, though single readings can be large; an effect the other way counts as inactive or inconclusive. Potency means the concentration at half of the fitted maximal effect.

SMILES	Rab9 prom act	KinaseGlo FLuc	SMN2 splice up	ELG1 genotox	NPC1 prom act	FLuc modulator
NNC(=O)c1cc(-c2cccs2)nc2ccccc12	-2.7%	.	.	-1.4%	-1.5%	-19.3%
Cc1ccc(-c2nc3ncccc3o2)cc1NC(=O)COc1ccc(C(C)C)cc1	.	.	13.6%	.	.	-18.7%
CC(=O)Nc1cccc(NC(=O)COc2ccccc2C)c1	12.3%	.	.	0.8%	13.1%	15.1µM*
CCn1ccc(C(=O)Nc2ccc3c(c2)CCC3)n1	1µM*	.	.	?	1µM*	3.01µM*
Cc1ccc(-n2ncc3c(NNC(=O)c4ccco4)ncnc32)cc1Cl	9.2%	.	.	?	14.8%	8.49µM*
O=C(Nc1ccc(-c2ccccc2)cc1)c1ccco1	0.5%	1.3%	-4.1%	8.5%	-4.0%	4.0%
O=C(/C=C/c1cccc(Cl)c1)NCc1cccs1	8.1%	-0.8%	-2.3%	1.5%	9.6%	?
O=C(N/N=C/c1ccc2c(c1)OCO2)c1cc(-c2ccncc2)nc2ccccc12	-22.5%	-10.7%	-26.3%	4.4%	-18.5%	12µM*
Cc1occc1C(=O)Nc1ccc2c(c1)CCC2	3.98µM*	12.6µM*	11.2µM*	18.4µM*	3.55µM*	9.53µM*
Cc1ccc(-c2nc(C)c(CCNS(=O)(=O)c3ccc(F)c(C(F)(F)F)c3)s2)cc1	.	.	.	.	.	0.1%
CSc1ccc(CCNC(=O)c2ccc(-n3c(C)cc4c3CCC(C)C4)cc2)cc1 (stereo not drawn)	.	.	.	.	.	-11.3%
COc1ccccc1NC(=O)C1=C(C)Nc2nc(SCc3ccccc3Cl)nn2C1c1cccnc1 (stereo not drawn)	.	.	7.9%	.	.	2.1%
COc1ccccc1CNC(=O)C1CCCN(c2nc3ccccc3n3cccc23)C1 (stereo not drawn)	.	.	.	.	.	-6.1%
COc1ccc(NC(=O)c2ccccc2NC(=O)c2ccco2)c(OC)c1	2.9%	-8.6%	-7.8%	-6.9%	8.0%	19µM*
COc1ccc(C2CC(c3ccccc3)=NN2C(=O)c2cccs2)cc1 (stereo not drawn)	?	.	.	2.8%	20.6%	16.9µM*
COc1ccc(/C=N\NC(=O)C2CCCC2)cc1Br	-1.5%	.	.	0.6%	-3.0%	5.5%
Cc1cccc(NC(=O)Cn2cc(S(=O)(=O)c3ccc(F)cc3)c(=O)c3cc4c(cc32)OCO4)c1	.	.	-10.1%	.	.	-5.4%
C/C(=N\NC(=O)c1ccc(Cl)c(Cl)c1)c1ccccn1	-28.2%	.	.	?	16.7%	?
CC(C)(C)c1ccc(C(=O)NCc2nnc(SCC(=O)NC3CCCCC3)o2)cc1	6.6%[1.84 µM]	.	.	3.6%	2.2%	19µM*
Cc1ccc(C)c(N2CCN(C(=O)c3cc(S(=O)(=O)N4CCCCC4)cn3C)CC2)c1	.	.	.	.	.	-4.8%
O=C(NCc1cccs1)c1ccc(N2CCCCC2)nc1	.	-8.7%	?	.	.	21.3µM*
CCc1nnc(NC(=O)CSc2nc(-c3ccc(OC)cc3)ns2)s1	?	1.0%	?	?	19.3%	1.69µM*
Cc1cccc(Nc2nc(N)nc(CSc3nccn3C)n2)c1	5.01µM*	2.2%	?	?	?	?
C/C(=N\NC(=O)c1cc(-c2ccco2)nc2ccccc12)c1cccnc1	16.4%	-15.2%	-0.1%	2.0%	12.8%	13.5µM*
CCCCCc1nnc(NC(=O)C2CCCO2)s1 (stereo not drawn)	?	-2.2%	?	13µM*	27.8%	?
SMILES	Rab9 prom act	KinaseGlo FLuc	SMN2 splice up	ELG1 genotox	NPC1 prom act	FLuc modulator
CCCS(=O)(=O)N1CC(=O)N(c2ccc(Cl)cc2C)C(C)(C(=O)NC2CCCC2)C1 (stereo not drawn)	.	.	.	.	.	-6.6%
Clc1ccccc1Nc1nc2ccccc2o1	0.794µM*	.	.	?	?	1.69µM*
Cc1ccc(-c2cn3ccc(C)cc3n2)cc1	.	.	0.251µM*	.	.	0.151µM*
CC(=O)Nc1nc2ncc(C=O)nc2c(=O)[nH]1	.	-1.5%[7.66 µM]	-21.5%[9.22 µM]	.	.	.
CC(NC(=O)c1ccc2c(c1)CCN2S(=O)(=O)c1ccccc1)c1ccccc1 (stereo not drawn)	.	.	-2.4%	.	.	4.7%
CCOc1ccc(C2CC(=O)c3c([nH]c(C(=O)OCCOc4ccccc4)c3C)C2)cc1 (stereo not drawn)	.	.	0.6%	.	.	-6.6%
Cc1ccccc1-c1noc(-c2ccccc2C(=O)O)n1	16.8%	.	.	13.7%	19.4%	19µM*
CCS(=O)(=O)N1Cc2ccccc2CC1C(=O)Nc1nc(C)cs1 (stereo not drawn)	?	2.9%	1.3%	?	25.9%	19µM*
CCCCOc1ccc(C(C)NC(=O)CN2C(=O)CSc3ccc(S(=O)(=O)N4CCOCC4)cc32)cc1 (stereo not drawn)	.	.	.	.	.	-14.6%
Cc1ccc(-n2c(C)cc(C(=O)COc3c(CO)cc(F)cc3CO)c2C)cc1C	-1.1%	-3.6%	-51.8%	-4.6%	0.1%	23.9µM*
O=c1c2ccccc2cnn1-c1ccc(Cl)nn1	16.3%	-4.6%	-6.2%	11.2%	10.9%	-18.9%
Cc1ccccc1-c1nnc(SCC(=O)N2CCCc3ccccc32)o1	.	.	-11.3%	.	.	?
Cc1ccc(/C=C/C(=O)Nc2ccc(S(=O)(=O)Nc3onc(C)c3C)cc2)cc1	0.5%	.	.	4.7%	1.3%	15.1µM*
O=C(NCC1COc2ccccc2O1)c1ccccc1 (stereo not drawn)	4.47µM*	-1.8%	12.6µM*	?	3.98µM*	12µM*
CCC(=NCc1ccco1)c1c(C(F)(F)F)[nH]n(-c2nc3ccccc3s2)c1=O	?	-8.1%	17.1%	9.2µM*	?	7.57µM*
CCCN=C(C)c1c(-c2ccccc2)[nH]n(-c2nc3ccccc3s2)c1=O	26.3%	20.4%	-34.4%	-12.5%	?	?
CC1=Nc2ccc(C)cc2/C1=C/c1c(N)n2oc(C)cc2nc1=O	-1.3%	-0.9%	-7.8%	4.8%	2.9%	-1.6%
CCOCCCNC(=O)CN1C(=O)CCn2nc(-c3cccn3C)cc21	.	.	.	.	.	-1.8%
CC(C)(C)C(=O)OCc1nc(-c2ccc3c(c2)OCCO3)cs1	3.16µM*	.	.	?	2.82µM*	0.536µM*
CS(=O)(=O)N1N=C(c2ccc(Br)cc2)CC1c1cccs1 (stereo not drawn)	?	-8.1%	29.1%	?	?	15.1µM*
CCN(CC)CCNC(=O)C(=O)Nc1c2c(nn1-c1ccc(F)cc1)CSC2	.	.	.	.	.	2.3%
Cc1ccc(NCc2ccccc2)cc1	-3.4%	-0.1%	1.7%	-3.9%	-1.1%	?
Cc1nc(-c2ccc(NC(=O)Cc3ccccc3)cc2)cs1	?	.	.	8.2%	?	8.49µM*
CC(C)c1cc(C(=O)NCc2ccco2)no1	?	-12.7%	?	14.6µM*	12.6%	-13.8%

Screens deposited in PubChem by National Center for Advancing Translational Sciences (NCATS).
